# Data as given in the supplement of paper PMC9942566.
# ± gives the standard deviation of the averaged measurements.
# Tested on: Serratia marcescens K904 PosmB-luxCDABE reporter (pMQ747)
# Experiment: PosmB-lux reporter fold induction (RLU/OD600 relative to no-compound control), highest over Biolog concentrations; higher = stronger Rcs reporter activation
# Details: wild type K904; 4 h
# Protocol: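 Serratia marcescens K904 (wild type) or its isogenic ΔrcsB mutant, carrying the Rcs-dependent PosmB-luxCDABE reporter plasmid pMQ747, was grown in LB at OD600 0.1 in Biolog Phenotype MicroArray plates PM11-20 for 4 h at 30-32°C. Each compound is present at 3-4 proprietary concentrations (not stated); per the Fig. S1 legend the value given is the highest fold over those wells. Three independent trials.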
row,Structure (SMILES),PosmB-lux reporter fold induction
1,"c1ccc(-c2ccccn2)nc1 [2,2'-Dipyridyl] (Biolog plate: PM13, well positions: B5-8)",1.97 ± 0.26
2,"N.N.N.N.N.N.[Cl-].[Cl-].[Cl-].[Co+3] [hexammine cobalt (III) chloride] (Biolog plate: PM19, well positions: H1-4)",1.64 ± 0.12
3,"CO/N=C(\C(=O)N[C@@H]1C(=O)N2C(C(=O)O)=C(COC(N)=O)CS[C@H]12)c1ccco1 [Cefuroxime] (Biolog plate: PM13, well positions: D1-4)",1.85 ± 0.24
4,"CN(C)c1ccc(C(=C2C=CC(=[N+](C)C)C=C2)c2ccc(N(C)C)cc2)cc1 [crystal violet] (Biolog plate: PM20, well positions: E1-4)",0.912 ± 0.13
5,"O=P(O)(O)OP(=O)(O)O [sodium pyrophosphate decahydrate] (Biolog plate: PM18, well positions: A5-8)",1.27 ± 0.59
6,"CN[C@H](CC(C)C)C(=O)N[C@H]1C(=O)N[C@@H](CC(N)=O)C(=O)N[C@H]2C(=O)N[C@H]3C(=O)N[C@H](C(=O)N[C@H](C(=O)O)c4cc(O)cc(O)c4-c4cc3ccc4O)[C@H](O)c3ccc(c(Cl)c3)Oc3cc2cc(c3O[C@@H]2O[C@H](CO)[C@@H](O)[C@H](O)[C@H]2O[C@H]2C[C@](C)(N)[C@H](O)[C@H](C)O2)Oc2ccc(cc2Cl)[C@H]1O [Vancomycin] (Biolog plate: PM12, well positions: C5-8)",5.39 ± 2
7,"CCc1cc(C(N)=S)ccn1 [ethionamide] (Biolog plate: PM17, well positions: B9-12)",0.853 ± 0.16
8,"On1ccccc1=S [1-Hydroxy-pyridine-2-thione] (Biolog plate: PM14, well positions: C5-8)",4.06 ± 1.3
9,"O=C([O-])c1ccccc1O.[Na+] [sodium salicylate (NSAID)] (Biolog plate: PM17, well positions: B1-4)",5.52 ± 2
10,"NC(CO)C(=O)NO (racemic) [D,L-Serine hydroxamate] (Biolog plate: PM12, well positions: C9-12)",3.63 ± 0.5
11,"N[C@H](CO)C(=O)O [D-serine] (Biolog plate: PM17, well positions: A2-4)",2.39 ± 1.2
12,"NCC(=O)O [Glycine] (Biolog plate: PM13, well positions: F5-8)",1.52 ± 0.2
13,"O.O=S(=O)([O-])[O-].O=S(=O)([O-])[O-].O=S(=O)([O-])[O-].[Al+3].[Al+3] [aluminum sulfate] (Biolog plate: PM16, well positions: F9-12)",1.33 ± 0.3
14,"CC(=O)OCC1=C(C(=O)O)N2C(=O)[C@@H](NC(=O)Cc3cccs3)[C@H]2SC1 [Cephalothin] (Biolog plate: PM11, well positions: H1-4)",1.36 ± 0.043
15,"Cn1c(=O)c2c(ncn2C)n(C)c1=O [caffeine] (Biolog plate: PM17, well positions: H5-8)",1.68 ± 0.37
16,"O=C(N[C@H](CO)[C@H](O)c1ccc([N+](=O)[O-])cc1)C(Cl)Cl [Chloramphenicol] (Biolog plate: PM11, well positions: F1-4)",1.4 ± 0.62
17,"Nc1ccn(C2OC(CO)C(O)C2O)c(=O)n1 [Cytosine-1-beta-D-arabino-furanoside] (Biolog plate: PM13, well positions: E1-4)",1.5 ± 0.15
18,"CN(C)C(=O)/N=N/C(=O)N(C)C [diamide] (Biolog plate: PM16, well positions: D5-8)",1.26 ± 0.35
19,"NC(=O)NO [Hydroxyurea] (Biolog plate: PM15, well positions: H5-8)",13.1 ± 1.9
20,"Cc1cc(N)c2ccccc2[n+]1CCCCCCCCCC[n+]1c(C)cc(N)c2ccccc21 [Dequalinium chloride] (Biolog plate: PM13, well positions: A5-8)",1.23 ± 0.086

row,Structure (SMILES),PosmB-lux reporter fold induction
1,"CN(C)c1ccc(O)c2c1C[C@H]1C[C@H]3[C@H](N(C)C)C(O)=C(C(N)=O)C(=O)[C@@]3(O)C(O)=C1C2=O [Minocycline] (Biolog plate: PM11, well positions: C9-12)",2.54 ± 0.15
2,"Cc1onc(-c2ccccc2Cl)c1C(=O)N[C@@H]1C(=O)N2[C@@H]1SC(C)(C)[C@@H]2C(=O)O [Cloxacillin] (Biolog plate: PM11, well positions: B5-8)",2.22 ± 0.62
3,"CO[C@H]1/C=C/O[C@@]2(C)Oc3c(C)c(O)c4c(O)c(cc(O)c4c3C2=O)NC(=O)/C(C)=C\C=C\[C@H](C)[C@H](O)[C@@H](C)[C@@H](O)[C@@H](C)[C@H](OC(C)=O)[C@@H]1C [rifamycin SV] (Biolog plate: PM16, well positions: E9-12)",4.24 ± 0.58
4,"CO[C@H]1C[C@H](O[C@H]2[C@H](C)[C@@H](O[C@@H]3O[C@H](C)C[C@H](N(C)C)[C@H]3OC(C)=O)[C@@H](C)C[C@@]3(CO3)C(=O)[C@H](C)[C@@H](OC(C)=O)[C@@H](C)[C@@H](C)OC(=O)[C@@H]2C)O[C@@H](C)[C@@H]1OC(C)=O [troleandomycin] (Biolog plate: PM20, well positions: H9-12)",1.36 ± 0.24
5,"NCC(=O)NO [glycine hydroxamate] (Biolog plate: PM16, well positions: H1-4)",2.05 ± 0.2
6,"CCn1cc(C(=O)O)c(=O)c2cnc(N3CCNCC3)nc21 [pipemidic acid] (Biolog plate: PM18, well positions: B5-8)",1.46 ± 0.24
7,"CCCCCCCCCCCC[N+](C)(C)C [Dodecyltrimethyl ammonium bromide] (Biolog plate: PM12, well positions: H9-12)",2.03 ± 0.22
8,"O=C(O)CN(CCN(CC(=O)O)CC(=O)O)CC(=O)O (Biolog plate: PM15, well positions: B5-8)",1.66 ± 0.13
9,"O=c1ccc2ccc(O)cc2o1 [umbelliferone] (Biolog plate: PM19, well positions: C5-8)",1.07 ± 0.18
10,"[Na+].[Na+].[O]=[W](=[O])([O-])[O-] [sodium tungstate] (Biolog plate: PM17, well positions: E9-12)",1.69 ± 0.46
11,"Nc1ncn([C@@H]2O[C@H](CO)[C@@H](O)[C@H]2O)c(=O)n1 [5-azacytidine] (Biolog plate: PM16, well positions: E5-8)",1.15 ± 0.41
12,"Nc1ccc(S(=O)(=O)Nc2ccc(Cl)nn2)cc1 [sulfachloro-pyridazine] (Biolog plate: PM17, well positions: C5-8)",1.46 ± 0.31
13,"O=C(O)c1cn(C2CC2)c2cc(N3CCNCC3)c(F)cc2c1=O [ciprofloxacin] (Biolog plate: PM20, well positions: D5-8)",1.63 ± 0.41
14,"CN[C@@H]1[C@H](O)[C@H](NC)[C@H]2O[C@@]3(O)C(=O)C[C@@H](C)O[C@H]3O[C@@H]2[C@H]1O [Spectinomycin] (Biolog plate: PM12, well positions: G1-4)",1.57 ± 0.26
15,"O=C(O)c1cc(O)c(O)c(O)c1 [gallic acid] (Biolog plate: PM19, well positions: A5-8)",1.46 ± 0.28
16,"CC[C@H]1OC(=O)C[C@@H](O)[C@H](C)[C@@H](O[C@@H]2O[C@H](C)[C@@H](O[C@H]3C[C@@](C)(O)[C@@H](O)[C@H](C)O3)[C@H](N(C)C)[C@H]2O)[C@@H](CC=O)C[C@@H](C)C(=O)/C=C/C(C)=C/[C@@H]1CO[C@@H]1O[C@H](C)[C@@H](O)[C@@H](OC)[C@H]1OC [Tylosin] (Biolog plate: PM13, well positions: H9-12)",1.21 ± 0.18
17,"O=C(N[C@H](CO)[C@H](O)c1ccc([N+](=O)[O-])cc1)C(Cl)Cl [Chloramphenicol] (Biolog plate: PM14, well positions: F1-4)",2.41 ± 1.1
18,"CCN1CCN(C(=O)N[C@@H](C(=O)N[C@@H]2C(=O)N3C(C(=O)O)=C(CSc4nnnn4C)CS[C@H]23)c2ccc(O)cc2)C(=O)C1=O [cefoperazone] (Biolog plate: PM17, well positions: G9-12)",2.11 ± 0.69
19,"OB(O)O [Boric acid] (Biolog plate: PM14, well positions: C1-4)",1.77 ± 1.2
20,"[Cl-].[Cs+] [Cesium chloride] (Biolog plate: PM13, well positions: F1-4)",1.41 ± 0.16
